In test [1] the target is Lysosomal acid glucosylceramidase (Homo sapiens) (UniProt P04062). As to the kind of experiment: Glucocerebrosidase-p2 (AID 348; in the data active means potency below about 10 µM; further: potency means the concentration at half of the fitted maximal effect). To be noted: purified GBA, blue fluorogenic substrate, 40 min. The procedure, abridged:
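Compounds titrated from 0.6 nM upwards against 0.2 nM enzyme in pH 5.9 citric acid/KH2PO4, taurocholate, tween-20; blue fluorogenic substrate 80 uM, 40 min room temperature, stopped and read Ex 365/Em 440 for AC50.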

A short description of test [2]: AP1 Signaling Pathway (AID 357).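 Further: ME-180 reporter cells stimulated with EGF at its EC50 level; on the % scale 0 is the no-effect control and ±100 the full control effect.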 To be noted: ME-180 AP-1-bla reporter, EGF-induced, beta-lactamase ratio, 5 h; at 7.69 µM (top of the series) unless noted. The procedure, abridged: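 First, ME-180 AP-1-bla cells were cultured overnight at 37 °C in low-serum Opti-MEM. Next, titrated compounds with EC50 EGF were incubated 5 hours. Finally, CCF4 was added for 2.5 hours and the 460/530 nm ratio recorded.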

The target of test [3] is Cytochrome P450 1A2 (Homo sapiens) (UniProt P05177). As to the kind of experiment: p450-cyp1a2 (AID 410; calls by dose curve; further: potency means the concentration at half of the fitted maximal effect;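 on activity change, negative = inhibition: -100% = full effect of reference inhibitor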). As to conditions: recombinant CYP1A2, luciferin-ME demethylation, luminescence; series mostly up to 11.4 µM. The procedure, abridged:
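Inhibition was calculated relative to 57 uM furafylline (full inhibition). The reaction used human CYP1A2 at 20nM with Luciferin-ME at its Km, 100uM, driven by an NADPH-regenerating system for 60 min at room temperature.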

A short description of test [4]: NFAT Signaling Pathway (AID 444).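 Further: carbachol stimulus at about its EC50 of 1 µM final; on the % scale 0 is the no-effect control and ±100 the full control effect.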 To be noted: Jurkat NFAT-bla M1, carbachol, beta-lactamase ratio, 5 h; at 7.69 µM (top of the series) unless noted. The procedure, abridged: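 Read-out: CCF4 FRET ratio (460 nm/530 nm) after 1 h RT dye loading, used for %activity and AC50 from titration series. Cells: Jurkat NFAT-β-lactamase/M1 line, treated with compound plus 1 uM carbachol for 5 h, 37 °C.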

The nature of test [5]: Stat Signaling Pathway (AID 446).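 Further: ME-180 cervical cancer cells given 40 pM IL-6 alongside compound; SIE-controlled beta-lactamase reporter measured as 460/530 nm FRET emission ratio; on the % scale 0 is the no-effect control and ±100 the full control effect.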 To be noted: ME-180 (cervical carcinoma) SIE beta-lactamase reporter, IL-6 stimulated, 5 h; at 7.69 µM (top of the series) unless noted. The procedure, abridged:
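IL-6/STAT signaling read in ME-180 cells via an SIE beta-lactamase reporter. Stimulus was 40 pM IL-6 (its AC50) for 5 hrs, so both activation and inhibition register.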

Test [6] deals with Glucocorticoid receptor (Homo sapiens) (UniProt P04150). Briefly: GR-GFP Redistribution (AID 450;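 active means compounds whose dose series gives a full or clear partial fitted curve of increased nuclear translocation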; further: potency means the concentration at half of the fitted maximal effect). As to conditions: U2OS GR-GFP nuclear translocation, laser cytometry, 2 h.
Sequence of Glucocorticoid receptor (Homo sapiens) (P04150 whole entry, looked up, the tested form may be a part): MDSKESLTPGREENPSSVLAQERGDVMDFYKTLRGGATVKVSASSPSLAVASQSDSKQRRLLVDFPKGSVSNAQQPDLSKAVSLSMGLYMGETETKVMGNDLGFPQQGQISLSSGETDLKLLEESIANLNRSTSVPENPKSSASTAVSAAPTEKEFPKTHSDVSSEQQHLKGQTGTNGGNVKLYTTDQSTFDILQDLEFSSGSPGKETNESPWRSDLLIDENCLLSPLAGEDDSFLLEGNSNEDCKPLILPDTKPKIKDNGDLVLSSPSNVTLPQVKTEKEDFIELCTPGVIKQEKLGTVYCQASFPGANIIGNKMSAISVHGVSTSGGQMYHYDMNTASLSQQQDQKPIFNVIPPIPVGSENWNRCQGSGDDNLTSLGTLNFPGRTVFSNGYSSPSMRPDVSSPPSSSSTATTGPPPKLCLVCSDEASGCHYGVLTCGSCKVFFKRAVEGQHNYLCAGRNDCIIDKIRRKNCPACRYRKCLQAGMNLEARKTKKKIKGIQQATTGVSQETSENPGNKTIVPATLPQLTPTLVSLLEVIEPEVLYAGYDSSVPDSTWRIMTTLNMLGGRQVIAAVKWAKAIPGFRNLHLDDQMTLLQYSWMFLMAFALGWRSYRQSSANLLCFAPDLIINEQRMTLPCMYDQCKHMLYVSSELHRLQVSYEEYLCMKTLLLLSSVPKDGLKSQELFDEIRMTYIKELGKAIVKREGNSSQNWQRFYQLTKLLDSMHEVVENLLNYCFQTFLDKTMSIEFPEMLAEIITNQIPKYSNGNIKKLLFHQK
The target is the same in test [7]. As to the kind of experiment: GR-EFC Redistribution (AID 451; calls by dose curve; further: potency means the concentration at half of the fitted maximal effect). To be noted: CHO-K1 GR-EFC translocation, beta-gal luminescence, 2 h. The procedure, abridged: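 Translocation of GR-ED fusion to nuclear EA restores b-gal, read by luminescence after 1 h room-temperature detection. Engineered CHO-K1 biosensor cells, 1,000/well, exposed 2 h at 37 C to titrations up to 46 uM final.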

Test [8] has as its target Mitogen-activated protein kinase 10 (Mus musculus) (UniProt Q61831). Briefly: JNK3 AlphaScreen Assay (AID 530).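 Further: kinase came from lysate of stimulated human HepG2 cells; signal reports phosphorylation of biotinylated GST-cJun 1-79 at Ser73 with 10 µM ATP; on the % scale 0 is the no-effect control and ±100 the full control effect.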 To be noted: JNK3 lysate, c-Jun phosphorylation; series mostly up to 11.4 µM. The procedure, abridged:
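Room-temperature AlphaScreen kinase assay; pre-activated HepG2 lysate as JNK3 source, biotin-GST-cJun(1-79) substrate, 10 uM ATP, compound 15 min preincubation.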
A general note: Alpha assays give light when donor and acceptor beads are brought close together.

The target in test [9] is 3',5'-cyclic-AMP phosphodiesterase 4B (Homo sapiens) (UniProt Q07343). As to the kind of experiment: qHTS Assay for Inhibitors of PDE-IV (AID 607; active means well fitted activation curve with a large enough effect in the main read-out, with a control signal flat, not every such curve was filed as active; further: % of control where 0% means no effect). As to conditions: HEK293 ACTOne CNG channel cells, membrane potential fluorescence; series mostly up to 22.9 µM. The procedure, abridged: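 Live HEK293 cells with a modified cyclic nucleotide-gated (CNG) channel report intracellular cAMP via membrane-potential dye fluorescence (ex 535/em 590 nm). Endogenous PDE-IV was targeted. Compounds were tested at up to 22.9 uM final; RO 20-1724 100 uM served as control.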
Sequence of 3',5'-cyclic-AMP phosphodiesterase 4B (Homo sapiens) (Q07343 whole entry, looked up): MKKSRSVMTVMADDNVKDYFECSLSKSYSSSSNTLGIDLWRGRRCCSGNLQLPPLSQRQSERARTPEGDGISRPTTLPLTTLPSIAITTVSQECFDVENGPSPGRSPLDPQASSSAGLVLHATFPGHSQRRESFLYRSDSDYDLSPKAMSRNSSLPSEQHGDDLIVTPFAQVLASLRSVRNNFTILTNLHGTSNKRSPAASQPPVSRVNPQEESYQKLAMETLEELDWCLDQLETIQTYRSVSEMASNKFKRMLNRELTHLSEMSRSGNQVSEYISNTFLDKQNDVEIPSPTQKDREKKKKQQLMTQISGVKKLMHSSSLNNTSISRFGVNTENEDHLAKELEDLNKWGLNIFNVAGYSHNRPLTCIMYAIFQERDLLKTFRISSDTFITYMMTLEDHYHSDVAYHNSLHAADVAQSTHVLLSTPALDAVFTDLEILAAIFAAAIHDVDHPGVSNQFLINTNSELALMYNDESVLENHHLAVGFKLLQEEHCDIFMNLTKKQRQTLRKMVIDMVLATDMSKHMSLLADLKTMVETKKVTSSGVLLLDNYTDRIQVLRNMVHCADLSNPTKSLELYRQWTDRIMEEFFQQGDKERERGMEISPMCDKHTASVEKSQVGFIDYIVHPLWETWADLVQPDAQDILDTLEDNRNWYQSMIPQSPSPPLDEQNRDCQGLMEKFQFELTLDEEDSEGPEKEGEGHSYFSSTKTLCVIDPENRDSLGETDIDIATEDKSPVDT
On the technique in general: In qHTS, concentration-response curves come from the screen itself.

Values without a mark were called inactive. Records with an inconclusive call do not appear. Calls of active or inactive are those of the source. Unless noted, the call rests on the fitted dose curve; in most records, active means well fitted curve in either direction with a large enough effect (not every such curve was filed as active); inconclusive means small, poorly fitted or top-dose-only effect, or another doubt; inactive means flat fitted curve, though single readings scatter.

Sequence of Cytochrome P450 1A2 (Homo sapiens) (P05177 whole entry, looked up): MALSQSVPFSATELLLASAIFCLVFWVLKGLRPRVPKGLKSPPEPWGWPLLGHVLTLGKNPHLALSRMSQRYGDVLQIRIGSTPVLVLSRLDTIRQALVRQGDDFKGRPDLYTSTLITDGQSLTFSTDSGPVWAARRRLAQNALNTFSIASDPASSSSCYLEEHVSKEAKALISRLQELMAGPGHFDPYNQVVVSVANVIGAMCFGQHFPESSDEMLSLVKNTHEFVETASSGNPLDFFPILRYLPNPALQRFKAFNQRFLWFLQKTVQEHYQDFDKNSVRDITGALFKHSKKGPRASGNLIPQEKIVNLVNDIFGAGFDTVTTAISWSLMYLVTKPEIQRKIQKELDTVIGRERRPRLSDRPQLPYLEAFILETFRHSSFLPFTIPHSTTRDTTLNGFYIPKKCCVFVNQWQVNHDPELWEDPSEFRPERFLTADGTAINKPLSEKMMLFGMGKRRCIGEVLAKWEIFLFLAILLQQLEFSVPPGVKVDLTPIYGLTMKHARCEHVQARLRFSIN
Sequence of Lysosomal acid glucosylceramidase (Homo sapiens) (P04062 whole entry, looked up): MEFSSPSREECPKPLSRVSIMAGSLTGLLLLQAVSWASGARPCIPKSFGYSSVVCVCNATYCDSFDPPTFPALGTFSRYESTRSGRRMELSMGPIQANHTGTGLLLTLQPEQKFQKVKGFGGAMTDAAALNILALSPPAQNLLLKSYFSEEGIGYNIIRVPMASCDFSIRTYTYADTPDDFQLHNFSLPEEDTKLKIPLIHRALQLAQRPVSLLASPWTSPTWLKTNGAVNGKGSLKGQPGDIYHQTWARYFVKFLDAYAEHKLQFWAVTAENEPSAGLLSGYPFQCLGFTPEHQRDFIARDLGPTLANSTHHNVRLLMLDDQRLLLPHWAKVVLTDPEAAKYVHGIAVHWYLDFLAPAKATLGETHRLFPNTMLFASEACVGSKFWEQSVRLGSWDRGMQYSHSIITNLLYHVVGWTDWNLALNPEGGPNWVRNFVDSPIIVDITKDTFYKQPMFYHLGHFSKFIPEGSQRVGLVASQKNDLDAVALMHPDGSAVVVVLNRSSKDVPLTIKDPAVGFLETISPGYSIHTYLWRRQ

In the case of `O=C(O)c1ccc(C(=O)c2ccccc2)c(C(=O)O)c1`, the Potency in test [1] was more than 11.4 µM; in [6] it was more than 46 µM; in [7], more than 9.22 µM. Besides, the activity change, negative = inhibition was 21.3% in test [2], 3.1% [at 2.29 µM] in test [3] and 2.06% in test [4]. For the same compound, the activity, negative = inhibition in test [5] was 5.54%. Further, the Potency entry in test [8] and in test [9] was “inactive” in each case.

As for `COc1ccc(/C=N\NC(=O)O)cc1`, the Potency in [1] is more than 11.4 µM; in test [3] it was 0.501 µM (active); in test [6], more than 46 µM; in test [7] it was more than 9.22 µM. For the same compound, the activity change, negative = inhibition in [2] was 7.79%; in [4], 19.9%. The activity, negative = inhibition in test [5] is 7.25%. Further, the Potency entry in test [8] and in test [9] was “inactive” each time.

For the compound `Nc1nc(-c2cc(-c3cccc4ccccc34)nc(N)n2)cc(-c2cccc3ccccc23)n1`, the Potency is more than 11.4 µM in test [1], more than 46 µM in [6] and more than 9.22 µM in test [7]. Further, the results for the activity change, negative = inhibition in test [2], in test [3] and in [4] were -7.45%, -4.4% [at 2.29 µM] and 3.93%, respectively. The activity, negative = inhibition in test [5] was -4.92%. Also, the Potency entry in test [8] and in test [9] was “inactive” in each case.

On to `CC(=O)Nc1ccc(S(=O)(=O)N=S(C)C)cc1`, for which the Potency is more than 11.4 µM in [1], more than 46 µM in test [6] and more than 9.22 µM in test [7]. Moreover, the activity change, negative = inhibition in test [2] was 4.76%; in test [3], -15.9% [at 2.29 µM]; in [4] it was 3.98%. In addition, the activity, negative = inhibition in test [5] is -3.32%. In addition, the Potency entry in test [8] and in test [9] was “inactive” in each case.

In the case of `CC(C)(CC(=O)Nc1ccccc1)C(=O)O`, the Potency in test [1] was more than 11.4 µM; in test [6] it was more than 46 µM; in test [7], more than 9.22 µM. Besides, the results for the activity change, negative = inhibition in [2] and in test [4] were -3.37% and -4.05%, respectively. The Potency result in [3], in test [8] and in [9] was “inactive” throughout. Also, the activity, negative = inhibition in test [5] was 2.37%.

For `O=C(O)CCC(=O)c1ccc(Cl)cc1`, the Potency in test [1] was more than 11.4 µM; in test [6] it was more than 46 µM; in test [7] it was more than 9.22 µM. Further, the results for the activity change, negative = inhibition in [2] and in [4] were 11.6% and -7.55%, respectively. Further, the Potency result in test [3], in [8] and in test [9] was “inactive” throughout. For the same compound, in test [5], the activity, negative = inhibition was 17.9%.

In the case of `Cn1c(=O)c2[nH]c(COCc3nc4c([nH]3)c(=O)n(C)c(=O)n4C)nc2n(C)c1=O`, the results for the Potency in test [1], in [6] and in test [7] were more than 11.4 µM, more than 46 µM and more than 9.22 µM, respectively. Also, the activity change, negative = inhibition in [2] is 6.66%; in test [3], 4.5% [at 2.29 µM]; in test [4] it was 5.77%. Also, in test [5], the activity, negative = inhibition is -2.27%. Also, the Potency result in test [8] and in test [9] was “inactive” each time.

In the case of `O=C(O)[C@H]1[C@H](C(=O)O)[C@H](C(=O)O)C[C@@H]1C(=O)O`, the Potency in [1] is more than 11.4 µM; in [6], more than 46 µM; in test [7], more than 9.22 µM. Further, the activity change, negative = inhibition was -1.4% in test [2] and 2.63% in test [4]. The Potency result in [3], in test [8] and in test [9] was “inactive” in each case. The activity, negative = inhibition in [5] is 4.24%.

Turning to `Cc1cc(C)c(O)c(Cc2cccc(Cc3cc(C)cc(C)c3O)c2O)c1`, the Potency is more than 11.4 µM in [1], more than 46 µM in test [6] and more than 9.22 µM in test [7]. The activity change, negative = inhibition in test [2] is 0.471%; in test [3], -14.7% [at 2.29 µM]; in test [4], 11.9%. The activity, negative = inhibition in [5] is 2.38%. Besides, the Potency entry in test [8] and in test [9] was “inactive” throughout.

Turning to `O=C(O)Cc1c(O)ccc2ccccc12`, the Potency is more than 11.4 µM in [1], more than 46 µM in test [6] and more than 9.22 µM in [7]. Moreover, the activity change, negative = inhibition in [2] is 1.11%; in [4], 12.6%. Moreover, the Potency result in test [3], in [8] and in [9] was “inactive” each time. For the same compound, the activity, negative = inhibition in test [5] was 7.17%.

Turning to `NS(=O)(=O)c1ccc(NC2(C(=O)O)CCCC2)cc1`, the Potency is more than 11.4 µM in [1], 0.794 µM (active) in [3], more than 46 µM in [6] and more than 9.22 µM in test [7]. For the same compound, the results for the activity change, negative = inhibition in test [2] and in [4] were -4.84% and 2.12%, respectively. Besides, in test [5], the activity, negative = inhibition was 11.8%. Besides, the Potency entry in [8] and in [9] was “inactive” throughout.

Regarding `Nc1ncnc2c1ncn2[C@H]1O[C@@H](C(=O)OCCO)[C@@H](O)[C@H]1O`, the results for the Potency in [1], in test [6] and in test [7] were more than 11.4 µM, more than 46 µM and more than 9.22 µM, respectively. Also, the activity change, negative = inhibition in test [2] is 1.75%; in [4] it was 21.4%. For the same compound, the Potency entry in test [3], in test [8] and in test [9] was “inactive” throughout. Besides, in test [5], the activity, negative = inhibition was 25.7%.

In the case of `O=C(O)c1ccc(NS(=O)(=O)Cc2ccccc2)cc1`, the Potency is more than 11.4 µM in test [1], more than 46 µM in test [6] and more than 9.22 µM in test [7]. Further, the activity change, negative = inhibition in test [2] was 6.38%; in test [4], -0.542%. Also, the Potency result in test [3], in [8] and in test [9] was “inactive” each time. In addition, the activity, negative = inhibition in test [5] is -0.621%.

Take `O=S1(=O)N[C@H]2CC[C@@H]3NS(=O)(=O)N[C@H]4CC[C@H](N1)N4S(=O)(=O)N23`: the values for the Potency in test [1], in [6] and in [7] were more than 11.4 µM, more than 46 µM and more than 9.22 µM, respectively. Besides, the activity change, negative = inhibition is -14.2% in test [2] and 23.9% in test [4]. The Potency result in [3], in test [8] and in [9] was “inactive” throughout. Moreover, the activity, negative = inhibition in test [5] was -2.8%.

Consider `Oc1ccccc1CNCc1ccccc1O`, for which the Potency was more than 11.4 µM in test [1], more than 46 µM in test [6] and more than 9.22 µM in test [7]. The activity change, negative = inhibition in [2] was -4.9%; in [4] it was -12.2%. The Potency result in test [3], in [8] and in test [9] was “inactive” throughout. The activity, negative = inhibition in test [5] was -8.46%.

The values are drawn from PubChem BioAssay (NCATS).
